Unmarked numbers belong to inactive results. Records with an inconclusive call do not appear. Entries that show only a call come without a potency. Calls of active or inactive are those of the source. Unless noted, calls follow the shape of the full dose curve.
How the values were obtained:
[1] = Nuclear factor erythroid 2-related factor 2/antioxidant responsive element (Nrf2/ARE) small molecule agonists: qHTS cell viability counter screen in human keratinocytes (AID 1919968; active = well fitted curve in the direction sought with a large enough effect in the repeat runs; an effect the other way counts as inactive or inconclusive; also: nearly all actives have a fitted effect of over 55% in size; also: potency is read from the fitted curve at half-maximal effect)
Method in brief: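 Fluorescence read-out from CellTiter-Fluor after 1 h at 37 C. Wells held HaCaT-derived ARE-luciferase reporter cells (1,500/well) treated 23 h with DMSO-dissolved compounds. Run in the same wells as the luciferase agonist read.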

[2] = Nuclear factor erythroid 2-related factor 2/antioxidant responsive element (Nrf2/ARE) small molecule agonists: luciferase reporter gene qHTS assay in human keratinocytes (AID 1919969); also: nearly all actives have a fitted effect of over 35% in size; also: potency is read from the fitted curve at half-maximal effect
[3] = biological target: Gonadotropin-releasing hormone receptor (Homo sapiens) (UniProt P30968); experiment: Human gonadotropin-releasing hormone receptor (GnRHR) small molecule agonists, calcium flux assay in GnRHR-HEK293 cells (AID 1920063); also: nearly all actives have a fitted effect of over 35% in size; also: potency is read from the fitted curve at half-maximal effect
Method in brief: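 Calcium-dye fluorescence, Ex/Em=480/540, recorded every 1 sec over 3 min after compound addition to GnRHR-HEK293 cells. Cells had been seeded 18 hours earlier and dye-loaded for 1 hour at 37 C. Fifteen concentrations, triplicates.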

[4] = G protein-coupled receptor (GPCR) small molecule agonists, calcium flux assay: HEK293 wild type cell line counter screen (AID 1920065); also: potency is read from the fitted curve at half-maximal effect
Method in brief: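 Agonist mode; 18 h seeding at 37 C, 1 h dye load at 37 C; compounds pinned from DMSO, ATP as positive control; kinetic fluorescence 480/540 nm, 3 min, 1 s reads; 15 concentrations, triplicate.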

[5] = p53 small molecule agonists, cell-based qHTS assay with rat liver microsomes (AID 1963578)
Method in brief: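 Metabolic activation is supplied by rat liver microsomes with NADPH (each 0.5 mg/mL final). p53RE-bla cells incubate with compound 16 h at 37 C; reporter activity is measured by LiveBLAzer fluorescence.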

[6] = p53 small molecule agonists, cell-based qHTS assay with human liver microsomes: qHTS cell viability counter screen (AID 1963579); also: nearly all actives have a fitted effect of over 45% in size; also: potency is read from the fitted curve at half-maximal effect
Method in brief: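 After the 460/530 nm beta-lactamase read, CellTiter-Glo was added to the same wells and luminescence measured after 30 min at room temperature, giving viability of p53RE-bla cells treated 16 h with compounds plus microsomes and NADPH.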

[7] = p53 small molecule agonists, cell-based qHTS assay with rat liver microsomes: qHTS cell viability counter screen (AID 1963580); also: nearly all actives have a fitted effect of over 45% in size; also: potency is read from the fitted curve at half-maximal effect
Method in brief: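 Luminescent ATP readout (CellTiter-Glo, 30 min at room temperature) reports viability of p53RE-bla HCT-116 cells after 16 h at 37 C with test compounds under metabolic activation by rat liver microsomes and NADPH at 0.5 mg/mL final each.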

[8] = p53 small molecule agonists, cell-based qHTS assay: qHTS cell viability counter screen (AID 1963581); also: nearly all actives have a fitted effect of over 45% in size; also: potency is read from the fitted curve at half-maximal effect
Method in brief: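 Cytotoxicity read-out: ATP-based luminescence (CellTiter-Glo, 30 min RT) measured in the same wells as the p53 reporter assay, HCT-116 p53RE-bla cells, 16 h compound exposure at 37 C.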

[9] = biological target: 5-hydroxytryptamine receptor 2A (Homo sapiens) (UniProt P28223); experiment: 5-hydroxytryptamine receptor 2A (HTR2A) small molecule antagonists, cell-based qHTS assay (AID 1963586); also: nearly all actives have a fitted effect of over 45% in size; also: potency is read from the fitted curve at half-maximal effect
Method in brief: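 CHO cells stably expressing human HTR2A were plated for 18 h at 37 C, then loaded with calcium dye for 1 h. Compounds were preincubated 5 min at room temperature before DOI (4 nM solution) was added. Kinetic fluorescence was read for 3 min.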

[10] = biological target: 5-hydroxytryptamine receptor 2A (Homo sapiens) (UniProt P28223); experiment: 5-hydroxytryptamine receptor 2A (HTR2A) small molecule agonists, cell-based qHTS assay (AID 1963587); also: nearly all actives have a fitted effect of over 30% in size; also: potency is read from the fitted curve at half-maximal effect
Method in brief: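 HTR2A-CHO cells, plated 18 h at 37 C/5% CO2, dye-loaded 1 h at 37 C; compounds in DMSO added by pin tool (agonist mode). Intracellular calcium flux read as kinetic fluorescence on FDSS over 2 min at 1 s intervals.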

[11] = biological target: Muscarinic acetylcholine receptor M1 (Homo sapiens) (UniProt P11229); experiment: Cholinergic receptor muscarinic 1 (CHRM1) small molecule antagonists, cell-based qHTS assay (AID 1963588); also: nearly all actives have a fitted effect of over 40% in size
Method in brief: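 Compounds were tested at 15 concentrations in three independent runs. Dye-loaded CHRM1-CHO cells were exposed 5 min at room temperature before stimulation by acetylcholine added at 50nM. Intracellular calcium was read kinetically on FDSS for 3 min.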

[12] = biological target: Muscarinic acetylcholine receptor M1 (Homo sapiens) (UniProt P11229); experiment: Cholinergic receptor muscarinic 1 (CHRM1) small molecule agonists, cell-based qHTS assay (AID 1963589); also: nearly all actives have a fitted effect of over 35% in size; also: potency is read from the fitted curve at half-maximal effect
Method in brief: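 Calcium flux read-out: kinetic fluorescence at 1 sec intervals after pin-tool compound addition to dye-loaded CHRM1-CHO cells (human M1). Agonist mode; 15 concentrations tested in triplicate independent runs.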

[13] = cAMP Responsive Elements (CRE) small molecule antagonists, cell-based qHTS assay (AID 1963591; active = well fitted inhibition curve with a large enough effect in the signal ratio in the repeat runs, not every such curve was filed as active; the % refers to the signal ratio)
Method in brief: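 HEK293T CRE-bla; 18 h preincubation; compound pin-transfer; NKH477 0.25 uM final, 3 h, 37 C; LiveBLAzer FRET substrate 2 h RT.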

[14] = biological target: Beta-2 adrenergic receptor (Homo sapiens) (UniProt P07550); experiment: Adrenergic beta2 receptor (ADRB2) small molecule antagonists, cell-based qHTS assay (AID 1963592); also: nearly all actives have a fitted effect of over 50% in size; also: potency is read from the fitted curve at half-maximal effect
Method in brief: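 Assay format: CHO-ADRB2 cells, 18-20hr seeding at 37C/5% CO2, then compound plus 1nM isoproterenol agonist mix for 0.5hr RT. Homogeneous time-resolved fluorescence cAMP detection after 1hr, expressed as 665/615 nm ratio.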

[15] = biological target: D(2) dopamine receptor (Homo sapiens) (UniProt P14416); experiment: Dopamine D2 receptor (DRD2) small molecule agonists, cell-based qHTS assay (AID 1963594); also: nearly all actives have a fitted effect of over 35% in size
Method in brief: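 HEK293 cells stably expressing DRD2 were cultured 24 h at 37 C, then given Ro20-1724 (0.1 mM final) and compounds for 10 min at room temperature. NKH477 (200nM) was then added for 30 min. cAMP was read by HTRF.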

[16] = biological target: D(2) dopamine receptor (Homo sapiens) (UniProt P14416); experiment: Dopamine D2 receptor (DRD2) small molecule antagonists, cell-based qHTS assay (AID 1963595; active = well fitted inhibition curve with a large enough effect in the signal ratio in the repeat runs, with a control signal flat; the % refers to the signal ratio; also: potency is read from the fitted curve at half-maximal effect)
Method in brief: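 DRD2-HEK293; 0.1 mM Ro20-1724; cpd 10 min RT; NKH477 200 nM + quinpirole 12 nM, 30 min RT; HTRF cAMP (cAMP-d2/anti-cAMP cryptate), 665/620 nm ratio after 1 h.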

[17] = p53 small molecule agonists, cell-based qHTS assay (AID 1963582; active = well fitted activation curve with a large enough effect in the signal ratio in the repeat runs, not every such curve was filed as active; the % refers to the signal ratio)
Method in brief: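 Fluorescence intensity read-out of a beta-lactamase reporter under a p53 response element. Cells were exposed to DMSO-dissolved compounds for 16 h at 37 C, then developed with FRET substrate for 2 h at RT.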

[18] = cAMP Responsive Elements (CRE) small molecule agonists, cell-based qHTS assay (AID 1963590)
Method in brief: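 Beta-lactamase reporter readout: LiveBLAzer B/G FRET substrate, 2 h at room temperature, added after 3 h compound treatment of CRE-bla HEK 293T cells at 37 C/5% CO2.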

[19] = p53 small molecule agonists, cell-based qHTS assay with human liver microsomes (AID 1963577);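 also: p53 response element beta-lactamase reporter cells with liver microsomes plus NADPH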
Method in brief: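 Steps: plate p53RE-bla cells, incubate 5 h at 37 C; add compound in DMSO; add microsomes (0.5 mg/mL final) and NADPH (0.5 mg/mL final); incubate 16 h at 37 C; add LiveBLAzer, 2 h RT; read fluorescence.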

[20] = biological target: KiSS-1 receptor (Homo sapiens) (UniProt Q969F8); experiment: Human kisspeptin (KISS1R) small molecule agonists, calcium flux assay in KISS1R-HEK293 cells (AID 1920064; active = well fitted curve in the direction sought with a large enough effect in the repeat runs; an effect the other way counts as inactive or inconclusive)
Method in brief: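 Calcium flux read-out: kinetic fluorescence at Ex/Em=480/540, 1 s intervals over 3 min, after pin-tool compound addition to dye-loaded KISS1R-HEK293 cells. Fifteen concentrations, triplicates.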

Chain of Muscarinic acetylcholine receptor M1 (Homo sapiens) (P11229 whole entry, looked up): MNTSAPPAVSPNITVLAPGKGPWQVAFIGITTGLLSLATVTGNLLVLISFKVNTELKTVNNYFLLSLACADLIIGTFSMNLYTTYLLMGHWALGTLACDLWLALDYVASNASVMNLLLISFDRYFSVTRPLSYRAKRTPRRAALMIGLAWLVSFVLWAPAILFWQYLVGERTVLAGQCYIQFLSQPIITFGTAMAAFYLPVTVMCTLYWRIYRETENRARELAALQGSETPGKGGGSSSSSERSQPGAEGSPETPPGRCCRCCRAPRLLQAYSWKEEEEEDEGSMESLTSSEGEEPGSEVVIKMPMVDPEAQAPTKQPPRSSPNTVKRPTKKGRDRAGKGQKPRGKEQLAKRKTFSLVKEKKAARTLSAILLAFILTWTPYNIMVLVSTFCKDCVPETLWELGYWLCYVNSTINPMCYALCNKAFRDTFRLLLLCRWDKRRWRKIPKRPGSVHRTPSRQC
Chain of Beta-2 adrenergic receptor (Homo sapiens) (P07550 whole entry, looked up): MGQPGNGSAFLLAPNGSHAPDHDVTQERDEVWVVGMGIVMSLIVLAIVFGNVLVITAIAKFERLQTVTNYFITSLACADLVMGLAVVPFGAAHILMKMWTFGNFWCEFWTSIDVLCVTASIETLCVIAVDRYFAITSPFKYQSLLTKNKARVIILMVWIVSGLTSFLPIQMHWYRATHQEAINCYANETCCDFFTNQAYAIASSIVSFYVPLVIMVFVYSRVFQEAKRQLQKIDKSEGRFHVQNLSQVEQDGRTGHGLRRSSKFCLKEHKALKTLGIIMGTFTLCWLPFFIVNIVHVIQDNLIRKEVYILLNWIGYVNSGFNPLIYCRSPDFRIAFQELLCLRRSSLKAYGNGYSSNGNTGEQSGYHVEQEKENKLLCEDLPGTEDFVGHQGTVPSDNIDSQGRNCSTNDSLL
Chain of D(2) dopamine receptor (Homo sapiens) (P14416 whole entry, looked up): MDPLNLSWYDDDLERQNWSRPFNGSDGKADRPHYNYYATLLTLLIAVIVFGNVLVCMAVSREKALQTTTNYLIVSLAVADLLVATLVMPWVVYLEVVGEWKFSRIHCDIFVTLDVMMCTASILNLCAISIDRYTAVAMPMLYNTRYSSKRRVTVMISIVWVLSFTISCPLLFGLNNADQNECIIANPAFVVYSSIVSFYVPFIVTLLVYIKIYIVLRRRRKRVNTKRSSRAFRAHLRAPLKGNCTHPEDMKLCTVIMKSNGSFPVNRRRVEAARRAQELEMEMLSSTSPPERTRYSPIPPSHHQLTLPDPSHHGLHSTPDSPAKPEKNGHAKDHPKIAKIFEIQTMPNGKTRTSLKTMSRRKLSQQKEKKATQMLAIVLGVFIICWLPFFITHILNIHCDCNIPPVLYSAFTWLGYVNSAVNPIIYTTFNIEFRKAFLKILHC
Chain of Gonadotropin-releasing hormone receptor (Homo sapiens) (P30968 whole entry, looked up): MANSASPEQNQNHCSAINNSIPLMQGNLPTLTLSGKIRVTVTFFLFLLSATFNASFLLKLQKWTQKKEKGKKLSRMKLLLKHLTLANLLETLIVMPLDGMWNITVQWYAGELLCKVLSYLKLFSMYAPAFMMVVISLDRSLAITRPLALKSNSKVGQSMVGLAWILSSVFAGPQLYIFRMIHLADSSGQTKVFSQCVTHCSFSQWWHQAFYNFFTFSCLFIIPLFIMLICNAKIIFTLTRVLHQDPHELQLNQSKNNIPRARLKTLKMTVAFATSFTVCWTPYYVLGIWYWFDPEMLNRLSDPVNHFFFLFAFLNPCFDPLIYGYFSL
Chain of 5-hydroxytryptamine receptor 2A (Homo sapiens) (P28223 whole entry, looked up): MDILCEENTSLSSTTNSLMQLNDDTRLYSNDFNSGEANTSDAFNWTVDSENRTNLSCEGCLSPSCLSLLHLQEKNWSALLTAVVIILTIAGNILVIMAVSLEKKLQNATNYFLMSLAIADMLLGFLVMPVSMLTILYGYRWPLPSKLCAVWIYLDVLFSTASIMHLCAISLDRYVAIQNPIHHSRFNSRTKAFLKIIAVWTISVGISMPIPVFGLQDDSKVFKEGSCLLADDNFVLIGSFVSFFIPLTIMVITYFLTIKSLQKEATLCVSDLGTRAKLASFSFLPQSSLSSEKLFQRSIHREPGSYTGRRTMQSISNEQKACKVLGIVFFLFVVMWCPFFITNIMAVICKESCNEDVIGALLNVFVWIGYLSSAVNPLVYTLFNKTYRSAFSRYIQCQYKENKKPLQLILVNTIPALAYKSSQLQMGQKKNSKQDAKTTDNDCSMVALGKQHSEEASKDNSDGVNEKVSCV
Chain of KiSS-1 receptor (Homo sapiens) (Q969F8 whole entry, looked up): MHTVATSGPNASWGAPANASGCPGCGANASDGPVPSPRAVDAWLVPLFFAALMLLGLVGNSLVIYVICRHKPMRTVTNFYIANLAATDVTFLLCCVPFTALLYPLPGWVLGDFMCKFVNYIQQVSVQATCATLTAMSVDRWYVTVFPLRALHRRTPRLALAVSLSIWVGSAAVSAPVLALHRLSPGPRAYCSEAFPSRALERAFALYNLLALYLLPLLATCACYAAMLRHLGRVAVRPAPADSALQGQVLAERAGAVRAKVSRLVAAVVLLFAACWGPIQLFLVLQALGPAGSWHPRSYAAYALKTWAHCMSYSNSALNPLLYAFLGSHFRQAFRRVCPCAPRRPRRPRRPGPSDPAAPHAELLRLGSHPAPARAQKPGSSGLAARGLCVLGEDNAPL

| SMILES | Potency [1] | Potency [2] | Potency [3] | Potency [4] | Potency [5] | Potency [6] | Potency [7] | Potency [8] | Potency [9] | Potency [10] | Potency [11] | Potency [12] | Potency [13] | Potency [14] | Potency [15] | Potency [16] | Potency [17] | Potency [18] | Potency [19] | Potency [20] |
| --- | --- | --- | --- | --- | --- | --- | --- | --- | --- | --- | --- | --- | --- | --- | --- | --- | --- | --- | --- | --- |
| [Cl][Sb]([Cl])[Cl] | inactive | 27.3 µM (active) | inactive | inactive | inactive | inactive | inactive | inactive | inactive | inactive | inactive | inactive | inactive | inactive | inactive | inactive | – | – | – | – |
| CCCCCCCCBr | inactive | inactive | inactive | inactive | inactive | inactive | – | inactive | inactive | inactive | – | inactive | inactive | inactive | – | inactive | inactive | inactive | – | – |
| CC(C)CBr | inactive | inactive | inactive | inactive | inactive | inactive | inactive | inactive | inactive | inactive | inactive | inactive | inactive | inactive | inactive | inactive | inactive | inactive | – | – |
| O=c1[nH]c2ccccc2o1 | inactive | inactive | inactive | inactive | – | inactive | inactive | – | – | inactive | inactive | inactive | inactive | inactive | inactive | inactive | – | inactive | – | – |
| Cc1ccc(N(SC(F)(Cl)Cl)S(=O)(=O)N(C)C)cc1 | 27.3 µM (active) | 7.7 µM (active) | 34.7 µM (active) | 38.9 µM (active) | – | 16.2 µM (active) | – | inactive | inactive | 49 µM (active) | – | 49 µM (active) | – | – | – | 3.06 µM (active) | inactive | – | inactive | – |
| CN/C(=N\[N+](=O)[O-])NCc1cnc(Cl)s1 | inactive | inactive | – | inactive | inactive | inactive | inactive | inactive | inactive | inactive | inactive | inactive | – | inactive | inactive | inactive | inactive | – | inactive | inactive |
| Cc1c(Cl)c(=O)oc2cc(OP(=O)(OCCCl)OCCCl)ccc12 | inactive | inactive | inactive | inactive | – | inactive | inactive | inactive | inactive | inactive | inactive | inactive | – | inactive | – | inactive | inactive | – | – | – |
| CC1C(=O)C[C@]2(C(C)C)C[C@H]12 (stereo partly specified) | inactive | inactive | inactive | inactive | – | inactive | inactive | inactive | inactive | – | inactive | inactive | – | inactive | inactive | inactive | – | inactive | – | – |
| Brc1cccc(-c2ccccc2)c1 | inactive | inactive | inactive | inactive | – | inactive | inactive | inactive | inactive | inactive | inactive | inactive | inactive | inactive | inactive | inactive | – | inactive | – | – |
| CCCN(CCC)C(=O)Cc1c(-c2ccc(Cl)cc2)nc2ccc(Cl)cn12 | inactive | inactive | inactive | inactive | – | inactive | inactive | inactive | – | inactive | inactive | inactive | – | – | inactive | inactive | inactive | – | inactive | – |
| CCC[CH2][Sn]([CH2]CCC)([CH2]CCC)[CH2]CCC | 12.2 µM (active) | 15.4 µM (active) | inactive | inactive | inactive | – | inactive | – | inactive | – | inactive | – | – | 48.6 µM (active) | – | – | – | – | inactive | – |
| COC(=O)c1ccccc1S(=O)(=O)NC(=O)N(C)c1nc(C)nc(OC)n1 | inactive | inactive | inactive | – | inactive | inactive | – | inactive | – | inactive | inactive | inactive | inactive | inactive | inactive | inactive | inactive | inactive | – | – |
| C1CCC(C2CCCCC2)CC1 | inactive | inactive | inactive | inactive | – | inactive | – | inactive | inactive | inactive | inactive | inactive | – | inactive | inactive | inactive | – | – | – | – |
| [Hg+2].[I-].[I-] | 4.33 µM (active) | 1.22 µM (active) | 43.6 µM (active) | inactive | – | 4.58 µM (active) | 12.9 µM (active) | 18.2 µM (active) | inactive | 49 µM (active) | inactive | – | – | – | – | 27.3 µM (active) | – | – | inactive | – |
| COCc1cnc(C2=NC(C)(C(C)C)C(=O)N2)c(C(=O)O)c1 (stereo unspecified) | inactive | inactive | inactive | inactive | – | inactive | inactive | – | inactive | inactive | inactive | inactive | – | inactive | – | inactive | – | inactive | – | – |
| COP(=O)(OC)O/C(=C/Cl)c1cc(Cl)c(Cl)cc1Cl | inactive | 51.3 µM (active) | inactive | inactive | – | inactive | inactive | inactive | 15.8 µM (active) | inactive | inactive | inactive | – | inactive | inactive | inactive | inactive | inactive | – | – |
| Nc1c(Cl)c(F)nc(OCC(=O)O)c1Cl | inactive | inactive | – | inactive | inactive | inactive | inactive | inactive | inactive | inactive | inactive | inactive | inactive | – | inactive | inactive | inactive | – | inactive | inactive |
